The values that follow come from PubChem BioAssay (NCI).

Among the test systems are NCI-H23 lung; NCI-H226 lung; NCI-H322M lung; HOP-62 NSCLC; NCI-H460 lung; HOP-92 NSCLC; NCI-H522 lung; A549/ATCC NSCLC; 786-0 renal; COLO 205 colon; DU-145 prostate; K-562 leukemia; MALME-3M melanoma; MDA-MB-231 breast; RXF 393 renal; SF-268 CNS; SF-295 CNS; SF-539 CNS; UACC-257 melanoma; M14 melanoma.
Common to all, as to assay: NCI-60 one-dose screen, 48 h (100 = growth as untreated, 0 = no growth, -100 = all killed)
What all share (settings): 10 µM unless noted

Several values for one entry are separate records, joined by “and”; a condition that tells them apart may be missing. Equal entries are not always repeated. The panel holds about 83,000 compounds, 20% with a hit somewhere; the sample as a whole holds those more often.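 Single-concentration screen, 48 h exposure, 96-well plates. Endpoint: percent growth. Below 10 = active.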 Activity calls are given as the source filed them.

Take `CS(=O)(=O)c1nsc(N)n1`: the growth in the assay with NCI-H23 lung is 94.7% (inactive); in the assay on NCI-H226 lung, 99.2% (inactive); with NCI-H322M lung, 98.4% (inactive); in the assay with HOP-62 NSCLC, 89.5% (inactive); with NCI-H460 lung, 106% (inactive); with HOP-92 NSCLC, 111% (inactive). Moreover, the growth with NCI-H522 lung was 91.1% (inactive); in the assay with A549/ATCC NSCLC, 87.7% (inactive); in the assay with 786-0 renal it was 106% (inactive); in the assay with COLO 205 colon it was 103% (inactive); with DU-145 prostate, 109% (inactive); with K-562 leukemia, 98.7% (inactive). In addition, the growth in the assay on MALME-3M melanoma is 101% (inactive); in the assay with MDA-MB-231 breast, 106% (inactive); in the assay on RXF 393 renal it was 108% (inactive); in the assay on SF-268 CNS, 100% (inactive); in the assay with SF-295 CNS it was 104% (inactive); in the assay with SF-539 CNS it was 102% (inactive). In addition, the figures for the growth with UACC-257 melanoma and in the assay with M14 melanoma were 84.9% (inactive) and 104% (inactive), respectively.
Take `O=c1[nH]c(=S)[nH]n1C(=S)n1[nH]c(=S)[nH]c1=O`: the growth was 110% (inactive) in the assay on NCI-H23 lung; 85% (inactive) with NCI-H226 lung; 96.8% (inactive) in the assay on NCI-H322M lung; 97.2% (inactive) in the assay on HOP-62 NSCLC; 103% (inactive) with NCI-H460 lung; 82.2% (inactive) in the assay with HOP-92 NSCLC. In addition, the growth in the assay with NCI-H522 lung is 84.6% (inactive); in the assay with A549/ATCC NSCLC, 93.6% (inactive); with 786-0 renal, 106% (inactive); in the assay with COLO 205 colon, 111% (inactive); in the assay with DU-145 prostate, 110% (inactive); with K-562 leukemia it was 98.8% (inactive). Besides, the growth was 102% (inactive) with MALME-3M melanoma; 111% (inactive) in the assay with MDA-MB-231 breast; 95.6% (inactive) in the assay with RXF 393 renal; 103% (inactive) with SF-268 CNS; 97.8% (inactive) in the assay on SF-295 CNS; 110% (inactive) in the assay with SF-539 CNS. The values for the growth in the assay on UACC-257 melanoma and in the assay with M14 melanoma were 108% (inactive) and 105% (inactive), respectively.
As for `CN(C)c1ccc(C(=N)c2ccc(N(C)C)cc2)cc1`, the growth with NCI-H23 lung was 56.4% (inactive) and 41.9% (inactive); in the assay on NCI-H226 lung, 74.5% (inactive) and 47.3% (inactive); in the assay with NCI-H322M lung, 58.1% (inactive) and 60.9% (inactive); in the assay with HOP-62 NSCLC it was 26.3% (inactive) and 37.2% (inactive); with NCI-H460 lung, 9.11% (active) and 15.7% (inactive); with HOP-92 NSCLC it was 32.5% (inactive) and 27.5% (inactive). For the same molecule, the growth with NCI-H522 lung was -23.9% (active) and 17.8% (inactive); in the assay with A549/ATCC NSCLC, 32% (inactive) and 24.2% (inactive); in the assay on 786-0 renal, 47.4% (inactive) and 40.2% (inactive); with COLO 205 colon, 17.5% (inactive) and 13.2% (inactive); with DU-145 prostate, 42.3% (inactive) and 56.5% (inactive); with K-562 leukemia it was 12.8% (inactive) and 7.8% (active). The growth was 61.6% (inactive) with MALME-3M melanoma; 53.9% (inactive) and 35.9% (inactive) in the assay on MDA-MB-231 breast; 49.6% (inactive) and 39.6% (inactive) in the assay on RXF 393 renal; 44.5% (inactive) and 53.6% (inactive) in the assay on SF-268 CNS; 26.7% (inactive) and 12.1% (inactive) in the assay with SF-295 CNS; 41.1% (inactive) and 34.6% (inactive) with SF-539 CNS. In addition, the growth in the assay on UACC-257 melanoma is 38.2% (inactive) and 51.7% (inactive); in the assay with M14 melanoma, 2.95% (active).
As to `O=c1[nH]nnc2cc(Cl)ccc12`, the growth with NCI-H23 lung is 94.4% (inactive) and 92.2% (inactive); in the assay on NCI-H226 lung it was 104% (inactive) and 93.2% (inactive); in the assay on NCI-H322M lung it was 110% (inactive) and 115% (inactive); in the assay with HOP-62 NSCLC, 105% (inactive) and 89.1% (inactive); in the assay on NCI-H460 lung, 114% (inactive) and 101% (inactive); with HOP-92 NSCLC it was 109% (inactive). For the same molecule, the growth in the assay on NCI-H522 lung was 103% (inactive) and 106% (inactive); in the assay with A549/ATCC NSCLC it was 101% (inactive); in the assay with 786-0 renal, 117% (inactive) and 94.5% (inactive); in the assay with COLO 205 colon it was 112% (inactive) and 117% (inactive); in the assay with DU-145 prostate, 108% (inactive) and 114% (inactive); with K-562 leukemia, 119% (inactive) and 98.3% (inactive). In addition, the growth in the assay on MALME-3M melanoma is 124% (inactive) and 113% (inactive); in the assay on MDA-MB-231 breast, 105% (inactive) and 97.6% (inactive); in the assay on RXF 393 renal, 119% (inactive) and 111% (inactive); in the assay with SF-268 CNS, 101% (inactive) and 95.4% (inactive); with SF-295 CNS, 103% (inactive); with SF-539 CNS, 104% (inactive) and 106% (inactive). In addition, the growth with UACC-257 melanoma was 98.6% (inactive) and 105% (inactive); with M14 melanoma it was 105% (inactive).
Turning to `CCCC(=O)Oc1ccc(CC)cc1`, the growth with NCI-H23 lung is 96.5% (inactive); in the assay on NCI-H226 lung, 110% (inactive); in the assay on NCI-H322M lung, 106% (inactive); in the assay with HOP-62 NSCLC, 98.9% (inactive); in the assay with NCI-H460 lung, 105% (inactive); with HOP-92 NSCLC, 115% (inactive). In addition, the growth with NCI-H522 lung is 93% (inactive); in the assay with A549/ATCC NSCLC it was 101% (inactive); in the assay on 786-0 renal, 99.7% (inactive); in the assay with COLO 205 colon it was 104% (inactive); in the assay on DU-145 prostate it was 109% (inactive); with K-562 leukemia, 96.7% (inactive). Also, the growth with MALME-3M melanoma was 104% (inactive); in the assay with MDA-MB-231 breast, 111% (inactive); in the assay with RXF 393 renal, 117% (inactive); in the assay with SF-268 CNS it was 96.9% (inactive); in the assay with SF-295 CNS it was 98.5% (inactive); with SF-539 CNS, 101% (inactive). For the same molecule, the growth is 94.2% (inactive) with UACC-257 melanoma and 99% (inactive) with M14 melanoma.
